# Test results taken from ChEMBL document CHEMBL3988442, “University of Dundee, Small-Polar-MMV Screening Library” (2021).
# The campaign covered roughly 66,000 compounds. About 960 (1.5%) showed an effect of 50% or more. Only a selection was taken, and strong results are over-represented in it overall.
# Test system: Trypanosoma brucei
# Assay: Trypanosoma brucei 72 hour study
# Assay type: functional, organism-based
# Design: scale not given: in the data most compounds retested in dose-response had high values
structure (smiles),measurement,setting,value
O=C1CC(c2cccc(Cl)c2)c2snc(C(=O)O)c2N1 (configuration not stated),Percent Effect,"30.3 µM, […]",-31.06%
CN1CCC(Oc2ccc(NC(=O)c3ccccc3Br)cc2)CC1,Percent Effect,"30 µM, 30.03 µM",65.56%
Cc1ccccc1C(=O)Nc1ccc(OC2CCN(C)CC2)cc1,Percent Effect,"30 µM, 30.03 µM",-8.393%
COc1ccccc1C(=O)Nc1ccc(OC2CCN(C)CC2)cc1,Percent Effect,"30 µM, 30.03 µM",-32.85%
Cl.O=C(NCC1CCCO1)c1cc(-c2ccncc2)c2cnccc2n1 (configuration not stated),Percent Effect,"30.3 µM, […]",-19.01%
CC1=Nc2c(c(=O)[nH]n2C(C)C)C(c2ccc3ncccc3c2)S1 (configuration not stated),Percent Effect,"30 µM, 30.03 µM",-30.02%
CC(Cn1cccn1)NCc1nc(-c2ccc3c(c2)OCO3)no1 (configuration not stated),Percent Effect,"30.3 µM, […]",-4.603%
CC(Cn1cccn1)NCc1nc(-c2cccc(Cl)c2)no1 (configuration not stated),Percent Effect,"30 µM, 30.03 µM",53.11%
CC(Cn1cccn1)NCc1nc(-c2cccnc2)no1 (configuration not stated),Percent Effect,"30 µM, 30.03 µM",5.913%
CCn1ccnc1C1CCCN(C(=O)c2sc(C)nc2C)C1 (configuration not stated),Percent Effect,"30 µM, 30.03 µM",-29.7%
Cc1cc(C)nc(N2CCCC(c3nccn3CCCN(C)C)C2)c1 (configuration not stated),Percent Effect,"30 µM, 30.03 µM",-17.07%
Cc1nc(N)sc1C(=O)N1CCCC(c2nccn2CCCN(C)C)C1 (configuration not stated),Percent Effect,"30 µM, 30.03 µM",50.48%
N#CCc1cccc(C(=O)N2CCN(CC(O)c3ccccc3)CC2)c1 (configuration not stated),Percent Effect,"30.3 µM, […]",6.868%
same,Percent Effect,"10 mM, 10 mM as filed; unlikely as a test dose",-3.185%
Cc1ncccc1CNCC1CCN(CC(O)c2ccccc2)CC1 (configuration not stated),Percent Effect,"30 µM, 30.03 µM",36.2%
CCn1ccnc1CN1CCN(CC(O)c2ccccc2)CC1 (configuration not stated),Percent Effect,"30 µM, 30.03 µM",-18.29%
Cc1noc(C)c1CNCC1CCN(CC(O)c2ccccc2)CC1 (configuration not stated),Percent Effect,"30 µM, 30.03 µM",39.8%
OC(CN1CCC(CNCc2ccccn2)CC1)c1ccccc1 (configuration not stated),Percent Effect,10 µM,-26.34%
same,Percent Effect,"30.3 µM, […]",32.19%
Cc1ccc(CNCC2CCN(CC(O)c3ccccc3)CC2)o1 (configuration not stated),Percent Effect,10 µM,51.2%
same,Percent Effect,"30.3 µM, […]",70.09%
CCn1ccnc1CNCC1CCN(CC(O)c2ccccc2)CC1 (configuration not stated),Percent Effect,"30 µM, 30.03 µM",95.36%
CN(C)CCOC[C@H]1CC[C@H]2[C@H](CCN2C(=O)c2ccoc2)O1.O=C(O)C(F)(F)F,Percent Effect,"30 µM, 30.03 µM",21.89%
Cc1cnn(CC2CCCN2C(=O)c2cn(C)c3ccccc23)c1 (configuration not stated),Percent Effect,10 µM,-33.63%
Cc1ccc(-c2cc(CNc3ncnc4c3CCNCC4)no2)cc1,Percent Effect,"30 µM, 30.03 µM",31.3%
CSc1ccc(CN(C)Cc2noc(C(C)(C)C)n2)cc1,Percent Effect,"30 µM, 30.03 µM",-12.59%
Cc1ccc2c(n1)N(CCn1cccn1)CCN(CC1CC1)C2.O=C(O)C(F)(F)F.O=C(O)C(F)(F)F,Percent Effect,"30.3 µM, […]",-30.39%
CS(=O)(=O)N1CCC(CNC(=O)C2CCCC2)CC1,Percent Effect,"30 µM, 30.03 µM",-35.01%
COCCN1CCCC2(CCN(c3cc(C)c(C#N)c(C)n3)C2)C1=O (configuration not stated),Percent Effect,"30 µM, 30.03 µM",50.02%
Cc1cc(C)c(C#N)c(N2CCC3(CCCN(CCO)C3=O)C2)n1 (configuration not stated),Percent Effect,"30 µM, 30.03 µM",-17.57%
Cc1cc(N2CCC3(CCCN(CCO)C3=O)C2)nc(C)c1C#N (configuration not stated),Percent Effect,"30 µM, 30.03 µM",-51.69%
Cn1cccc1C(=O)N1CCC2(CCN(C(=O)c3cccnc3)C2)CC1.O=C(O)C(F)(F)F,Percent Effect,"30.3 µM, […]",-55.95%
CC1c2ncc(CNC(=O)C3CC3)n2CCN1Cc1ccncc1.O=C(O)C(F)(F)F.O=C(O)C(F)(F)F (configuration not stated),Percent Effect,"30.3 µM, […]",-14.67%
C[C@@H]1C(=O)NC[C@H]2CN(CCc3ccccc3)C[C@H]21.O=C(O)C(F)(F)F,Percent Effect,"30.3 µM, […]",-1.404%
CCc1nc(CN(C)C2CCN(CCc3ccccn3)C2)no1 (configuration not stated),Percent Effect,"30 µM, 30.03 µM",3.156%
CCc1nc(CN(C(C)=O)C2CCN(CCc3ccccc3)C2)no1 (configuration not stated),Percent Effect,10 µM,-54.25%
CCc1nc(CN(C(C)=O)C2CCN(CCc3ccccn3)C2)no1 (configuration not stated),Percent Effect,10 µM,65.29%
Cc1ccc(CN2C[C@@H]3[C@@H](C(=O)NCC4CC4)CCS(=O)(=O)[C@@H]3C2)cc1.O=C(O)C(F)(F)F,Percent Effect,"30.3 µM, […]",-76.84%
O=C1C[C@H]2CC[C@@H](CN1)N2C(=O)Cc1ccsc1,Percent Effect,"30.3 µM, […]",-6.652%
CN(C)C(=O)COCc1cncc2c1CCN(Cc1ccccn1)C2.O=C(O)C(F)(F)F.O=C(O)C(F)(F)F,Percent Effect,"30.3 µM, […]",-50.95%
O=C(NC1CC1)[C@@H]1CCO[C@@H]2CCN(CCc3ccccc3)C[C@@H]21.O=C(O)C(F)(F)F,Percent Effect,"30.3 µM, […]",-14.39%
CC(C)n1c2ccccc2c2c1cc(C(=O)N(C)C)n2C,Percent Effect,"30.3 µM, […]",-58.05%
COc1ccc(NC(=O)NCC(C)N2CCc3ccccc32)cc1 (configuration not stated),Percent Effect,"30.3 µM, […]",-7.739%
CC(CNC(=O)c1ccc(C#N)cc1)N1CCc2ccccc21 (configuration not stated),Percent Effect,"30.3 µM, […]",1.685%
CC(CNC(=O)Nc1ccc(C#N)cc1)N1CCc2ccccc21 (configuration not stated),Percent Effect,"30.3 µM, […]",100.3%
CC(=O)Nc1c(C)noc1/C=C\c1ccc(S(=O)(=O)NC2CC2)cc1,Percent Effect,"30.3 µM, […]",-2.674%
COCC(=O)N1CCCC1c1cccc(Nc2ncc(C)s2)n1 (configuration not stated),Percent Effect,"30.3 µM, […]",85.92%
Cc1ccccc1CN1CCCC1c1cccc(Nc2nccs2)n1 (configuration not stated),Percent Effect,"30.3 µM, […]",5.594%
Cc1cnc(Nc2cccc(C3CCCN3C(=O)CO)n2)s1 (configuration not stated),Percent Effect,"30.3 µM, […]",28.67%
COCC(=O)N1CCCCC1c1ccnc(Nc2ncc(C)s2)n1 (configuration not stated),Percent Effect,"30.3 µM, […]",16.03%
CS(=O)(=O)N1CCCC1c1cccc(Nc2nccs2)n1 (configuration not stated),Percent Effect,"30.3 µM, […]",92.1%
c1ccc(CCN2CCCC2c2cccc(Nc3nccs3)n2)cc1 (configuration not stated),Percent Effect,"30.3 µM, […]",29.28%
